13 compounds from PubChem BioAssay (NCI) can be followed below.

What all share (assay): NCI-60 one-dose screen, 48 h (100 = growth as untreated, 0 = no growth, -100 = all killed)
Details in all cases: 10 µM unless noted

Assay [1] has as its system NCI-H23 lung.
For assay [2], the system named is NCI-H226 lung.
Assay [3] has as its system NCI-H322M lung.
The subject of assay [4] is HOP-62 NSCLC.
In assay [5] the test system is NCI-H460 lung.
Assay [6] concerns HOP-92 NSCLC.
For assay [7], the system named is NCI-H522 lung.
The subject of assay [8] is A549/ATCC NSCLC.
Assay [9] relates to 786-0 renal.
The test system of assay [10] is COLO 205 colon.

The panel holds about 83,000 compounds, 20% with a hit somewhere; the sample as a whole holds those more often.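 Single-concentration screen, 48 h exposure, 96-well plates. Endpoint: percent growth. Below 10 = active.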 Unmarked numbers belong to inactive results. The source made the active and inactive calls.

For `O=C1CCc2c(sc3[nH]c(=S)n(-c4ccc(OC(F)(F)F)cc4)c(=O)c23)C1`, the growth in assay [1] is 14.1%; in [2] it was 72.4%; in assay [3], 90.5%; in assay [4] it was 53.1%; in assay [5], 2.8% (active); in [6] it was -10.3% (active). In addition, the growth in assay [7] is 7.42% (active); in assay [8], 77.1%; in [9], 99.8%; in assay [10] it was 99.2%.

On to `COc1cccc(-c2nn(-c3ccccc3)cc2-c2ccnc(NCCNC(=O)Nc3ccc(Cl)c(Cl)c3)c2)c1`, for which the growth in assay [1] is 19.7%; in assay [2], 50.5%; in assay [3], 48.1%; in [4], 5.85% (active); in assay [5], 2.74% (active); in assay [6] it was -1.01% (active). The growth in assay [7] was -14.9% (active); in assay [8], -18.3% (active); in assay [9], -41.1% (active); in [10], -37.4% (active).

`CC/C=C\C[C@H](O)C/C=C1/C(=O)C=C[C@@H]1C/C=C\CCCC(=O)OC`: the growth is -7.41% (active) in assay [1]; -34.5% (active) in assay [2]; 29.3% in [3]; -32% (active) in assay [4]; -46.3% (active) in assay [5]; -20.5% (active) in assay [6]. The growth in assay [7] is -69.6% (active); in [8], -21.4% (active); in [9] it was -49.6% (active); in assay [10] it was -52.1% (active).

Consider `CCSC1=NC2C(N(CC)C(=O)N2CC)N1/N=C/C=C/c1ccccc1[N+](=O)[O-]` (stereo not given), for which the growth is 21.9% in assay [1]; 47.1% in assay [2]; 31.2% in [3]; 33.7% in assay [4]; 1.33% (active) in assay [5]; 19.8% in assay [6]. The growth in assay [7] was -1.31% (active); in assay [8], 19%; in [9], 19%; in assay [10], 3.83% (active).

With `O=C(/C=C/c1c(Cl)nc2sccn12)c1nccs1`, the growth in assay [1] is 94.2%; in assay [2], 83.4%; in [3], 104%; in assay [4], 88.2%; in [5], 92.7%; in [6], 63.8%. Moreover, the growth was 72.4% in assay [7], 88% in assay [8], 102% in assay [9] and 104% in assay [10].

In the case of `COC(=O)[C@H](CSC)N(C)C(=O)[C@@H]1CSSC[C@@H](NC(=O)c2nc3ccccc3cc2O)C(=O)NCC(=O)N1C`, the growth was 84.9% in [1]; 87.5% in assay [2]; 100% in [3]; 82.2% in assay [4]; 59.1% in assay [5]; 132% in assay [6]. Moreover, the growth was 45.9% in [7], 59.4% in [8], 111% in [9] and 16% in assay [10].

Turning to `Cc1ccc(NS(=O)(=O)c2ccc3c(c2)C(=O)CC(c2ccc(C(=O)C(C)C)cc2)N3)cc1C` (stereo not given), the growth is 44.1% in assay [1]; 57.7% in [2]; 67.2% in assay [3]; 69.1% in assay [4]; 53.9% in [5]; 67.9% in assay [6]. Besides, the growth in assay [7] was 60.5%; in assay [8] it was 52.4%; in assay [9], 86.3%; in [10], 59.4%.

Take `CN(C)CC1C(=O)O[C@H]2[C@H]1CC/C(COC(=O)c1cc3ccccc3[nH]1)=C\CC[C@@]1(C)O[C@@H]21` (stereo not given in full): the growth is 18.5% in [1]; 23.8% in assay [2]; 86.7% in assay [3]; 43.4% in assay [4]; 17.6% in assay [5]; -63.8% (active) in assay [6]. Further, the growth in [7] is -91.2% (active); in assay [8], 11.5%; in assay [9], -81.6% (active); in assay [10] it was -63.9% (active).

Take `O=C(O)c1ccc2c(c1Cl)C(=O)c1ccccc1C2=O`: the growth in assay [1] is 93.4%; in assay [2], 103%; in assay [3], 102%; in [4], 82.5%; in [5] it was 102%; in assay [6], 109%. Also, the growth in [7] is 106%; in assay [8] it was 116%; in assay [9] it was 91.1%; in [10], 115%.

`COc1cccc(-c2nc3sccn3c2-c2ccnc(NCCNS(=O)(=O)c3cccc(F)c3)c2)c1`: the growth in assay [1] is 33.7%; in [2], 22.9%; in assay [3], 73.2%; in [4], 55.3%; in assay [5], 28.8%; in [6], 18.3%. The growth in assay [7] was 40.9%; in assay [8], 27.2%; in assay [9] it was 48.1%; in assay [10] it was 25.8%.

`CC1(c2ccccc2)NC(=O)N(NC(=O)CSc2nc(-c3cccs3)nc3ccccc23)C1=O` (stereo not given): the growth in assay [1] was 89.7%; in assay [2], 91.1%; in [3], 98%; in assay [4], 88.7%; in [5], 107%; in assay [6], 77.4%. Further, the growth in assay [7] is 82.3%; in assay [8], 79.1%; in assay [9] it was 94.1%; in assay [10], 124%.

As to `COc1ccc2cc(-c3cc(OC)c(OC)c(OC)c3)c(=O)oc2c1`, the growth is 79.8% in [1]; 78.4% in [2]; 103% in [3]; 68.3% in assay [4]; 84.4% in assay [5]; 79.2% in assay [6]. Further, the growth in [7] is 48.3%; in assay [8] it was 42.1%; in [9] it was 68.2%; in assay [10], 83.3%.

For the compound `CCN(CC)S(=O)(=O)c1cccc(-c2ccc3c(NC(=O)C4CC4)n[nH]c3c2)c1`, the growth in assay [1] is 28.5% [6.25 µM]; in assay [2] it was 26.5% [6.25 µM]; in [3], 55.6% [6.25 µM]; in assay [4], 18.5% [6.25 µM]; in assay [5], 12.3% [6.25 µM]; in [6] it was 41.3% [6.25 µM]. Moreover, the growth was -17% [6.25 µM] (active) in [7], 21.2% [6.25 µM] in [8], 18.1% [6.25 µM] in assay [9] and 3.94% [6.25 µM] (active) in assay [10].
